The record followed here is PubChem BioAssay (NCI).

“And” between values parts separate entries of the source, which are not always exact repeats. Identical values can stand only once. About 83,000 compounds went through this panel and 20% of them were active in at least one assay; those are over-represented in the sample as a whole.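 Cells were grown in 96-well plates and exposed to the test compound at a single concentration for 48 hours; results are reported as percent growth, with values below 10 considered active.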 The source made the active and inactive calls.

Test in all cases: NCI-60 one-dose screen, 48 h (100 = growth as untreated, 0 = no growth, -100 = all killed)
Common to all, as to conditions: 10 µM unless noted

Assay [1] relates to SR leukemia.
The subject of assay [2] is OVCAR-8 ovarian.
In assay [3] the test system is OVCAR-5 ovarian.
The test system of assay [4] is OVCAR-4 ovarian.
For assay [5], the system named is OVCAR-3 ovarian.
Assay [6] concerns NCI/ADR-RES ovarian.
For assay [7], the system named is T-47D breast.
In assay [8] the test system is BT-549 breast.
The subject of assay [9] is MDA-MB-435 melanoma.
For assay [10], the system named is SW-620 colon.
In assay [11] the test system is MCF7 breast.
Assay [12] concerns HCT-116 colon.
The test system of assay [13] is HCC-2998 colon.
In assay [14] the test system is IGROV1 ovarian.
For assay [15], the system named is KM12 colon.
Assay [16] deals with SK-OV-3 ovarian.
Assay [17] has as its system HS 578T breast.

Regarding `Nc1nc(N)c2[nH]cnc2n1`, the growth was 93% (inactive) in [1]; 70.4% (inactive) in assay [2]; 90.3% (inactive) in assay [3]; 88.5% (inactive) in assay [4]; 97.8% (inactive) in assay [5]; 87.3% (inactive) in assay [6]. The growth in assay [7] was 59.1% (inactive); in [8] it was 96.8% (inactive); in assay [9], 84.5% (inactive); in assay [10], 85.9% (inactive); in [11], 54.2% (inactive); in assay [12] it was 90.5% (inactive). Moreover, the growth in [13] was 86% (inactive).

On to `Nc1ncnc2c1ncn2C1OC(COP(=O)(O)O)C(O)C1O` (centres undefined), for which the growth in assay [1] was 111% (inactive); in [2], 111% (inactive); in [3], 108% (inactive); in assay [4] it was 126% (inactive); in assay [5], 124% (inactive); in [6], 109% (inactive). Besides, the growth in [7] is 123% (inactive); in assay [8], 113% (inactive); in [11] it was 101% (inactive); in assay [12] it was 108% (inactive).

On to `Cl`, for which the growth in [1] was 104% (inactive); in assay [2], 98.6% (inactive); in [3] it was 105% (inactive); in assay [4], 125% (inactive); in [14] it was 120% (inactive); in assay [5] it was 119% (inactive). For the same compound, the growth is 102% (inactive) in [6]; 101% (inactive) in assay [7]; 112% (inactive) in assay [8]; 101% (inactive) in assay [9]; 100% (inactive) in assay [10]; 109% (inactive) in [11]. The growth in assay [12] was 104% (inactive); in assay [13], 108% (inactive).

Regarding `CCCCCCCCCCCCCCCCC(C(=O)O)C(O)(CC(=O)O)C(=O)O` (centres undefined), the growth is 90.8% (inactive) and 1.12% (active) in [1]; 111% (inactive) in assay [2]; 109% (inactive) and -56.6% (active) in assay [3]; 108% (inactive) and 21.3% (inactive) in assay [4]; 109% (inactive) and -21.4% (active) in assay [14]; 111% (inactive) and -3.72% (active) in [5]. In addition, the growth in assay [6] is 111% (inactive) and 89.7% (inactive); in [7], 98.2% (inactive) and 4.81% (active); in assay [8], 103% (inactive) and -46.4% (active); in assay [9], 102% (inactive) and -33.7% (active); in [10] it was 101% (inactive) and -23.5% (active); in assay [11], 95.7% (inactive) and -2.93% (active). In addition, the growth was 105% (inactive) and -35.5% (active) in assay [12]; 105% (inactive) and -34.4% (active) in assay [15].

As for `CC(C)NC(=O)N/C=C(\C#N)C(N)=O`, the growth is 100% (inactive) in assay [1]; 109% (inactive) in assay [2]; 92.5% (inactive) in assay [3]; 105% (inactive) in [4]; 104% (inactive) in [16]; 102% (inactive) in assay [14]. Also, the growth in [5] is 105% (inactive); in assay [6] it was 100% (inactive); in assay [7], 101% (inactive); in assay [8], 92.1% (inactive); in assay [9], 92.6% (inactive); in assay [10] it was 93.4% (inactive). The growth in assay [11] was 102% (inactive); in assay [12], 90.9% (inactive).

With `CC(C)NCC(O)c1ccc(O)c(O)c1` (centres undefined), the growth was 87.9% (inactive) and 95.3% (inactive) in assay [1]; 94.8% (inactive) and 131% (inactive) and 91.7% (inactive) in assay [2]; 89.2% (inactive) and 92.6% (inactive) and 86.9% (inactive) in assay [3]; 107% (inactive) and 110% (inactive) and 97.1% (inactive) in assay [4]; 96.4% (inactive) and 101% (inactive) in assay [14]; 113% (inactive) and 102% (inactive) and 108% (inactive) in assay [5]. The growth is 96.3% (inactive) and 102% (inactive) and 93.8% (inactive) in [6]; 98% (inactive) and 90.5% (inactive) and 102% (inactive) in assay [7]; 84.7% (inactive) and 79.9% (inactive) and 84% (inactive) in [8]; 104% (inactive) and 105% (inactive) and 101% (inactive) in [9]; 104% (inactive) and 107% (inactive) and 93% (inactive) in assay [10]; 100% (inactive) and 85.1% (inactive) and 109% (inactive) in [11]. In assay [12], the growth is 100% (inactive) and 93.3% (inactive) and 71.7% (inactive).

In the case of `CC(=O)NCC(=O)c1ccc([N+](=O)[O-])cc1`, the growth in assay [1] was 104% (inactive); in [2] it was 103% (inactive); in assay [3] it was 103% (inactive); in [4], 113% (inactive); in [14], 107% (inactive); in assay [5], 105% (inactive). Further, the growth in assay [6] was 104% (inactive); in assay [7], 86.3% (inactive); in assay [8], 107% (inactive); in assay [9], 104% (inactive); in [10] it was 99.5% (inactive); in assay [11] it was 96.5% (inactive). In addition, the growth in assay [12] was 106% (inactive).

Regarding `O=C1CSC2=NCCN12`, the growth in assay [1] was 98.3% (inactive) and 49.5% (inactive); in [2], 96.4% (inactive) and 107% (inactive); in assay [3], 116% (inactive) and 96.7% (inactive); in [4] it was 93.9% (inactive) and 94.2% (inactive); in [14] it was 106% (inactive) and 101% (inactive); in assay [5], 102% (inactive) and 122% (inactive). Moreover, the growth was 94.9% (inactive) and 102% (inactive) in [6]; 111% (inactive) in [7]; 131% (inactive) in assay [8]; 71.5% (inactive) and 70.6% (inactive) in assay [9]; 92% (inactive) and 93.4% (inactive) in [10]; 92.7% (inactive) and 81.6% (inactive) in [11]. Also, the growth in [12] was 82.7% (inactive) and 63.8% (inactive).

With `O=C(O)CCCl`, the growth in [1] was 83.7% (inactive); in assay [2], 104% (inactive); in [3], 99.1% (inactive); in assay [4], 98.8% (inactive); in [14] it was 107% (inactive); in assay [5] it was 115% (inactive). In addition, the growth in [17] was 96.4% (inactive); in assay [6], 108% (inactive); in assay [7], 110% (inactive); in assay [8], 113% (inactive); in assay [9], 109% (inactive); in assay [10], 105% (inactive). Besides, the growth was 97.5% (inactive) in [11], 94.8% (inactive) in assay [12] and 106% (inactive) in assay [15].
